Among the data in PubChem BioAssay (NCI) are growth values, retold here.

The panel holds about 83,000 compounds, 20% with a hit somewhere; the sample as a whole holds those more often.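 Single-dose data. Exposure time 48 hours. Values below 10 considered active.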 Values without a mark were called inactive. Activity calls are given as the source filed them.

This assay relates to MDA-MB-468 breast. As to the kind of experiment: NCI-60 one-dose screen, 48 h (100 = growth as untreated, 0 = no growth, -100 = all killed). The note with it: 10 µM unless noted.
Regarding `O=C1c2cc(Br)ccc2-n2c1nc1cc(Br)ccc1c2=O`, the growth is 76.6%. Then `CC(=O)NCC(=O)c1ccc([N+](=O)[O-])cc1`, with 117%; and `CN1CCN(Cc2ccc(NC(=O)c3cc(C#Cc4cnc(N)c5ncccc45)n(C)n3)cc2C(F)(F)F)CC1`, with 104%; and `CCOC(=O)c1sc(/N=C2\NC(=O)/C(=C/c3ccc(N4CCN(C)CC4)cc3)S2)nc1C`, with 111%. `COc1cc2c3c(c1O)-c1ccccc1[C@@H]1OC(=O)N(CC2)[C@H]31`: the growth is 90%.

In the case of `CC1(C)CCC(S(=O)(=O)c2ccc3c(c2)/C(=N\O)c2cc(S(=O)(=O)N4CCN(c5ccc(F)cc5O)CC4)ccc2-3)CC1`, the growth was -82.5% (active). Under `CN1/C(=C\C(I)C(I)C2=[N+](C)c3ccccc3C2(C)C)C(C)(C)c2ccccc21` (configuration not stated) stands -17.6% (active).

Take `O=C(/C=C/c1ccccn1)c1ccccc1`: the growth is 21.3%. `NC(N)=N/N=C(/c1ccccc1)c1ccc(Cl)cc1`: the growth is 39.6%.

Take `CS(=O)(=O)c1ccc(/C(=N/N=C(N)N)c2ccc(F)cc2)cc1`: the growth is -5.12% (active). Then `CC[C@H](C)[C@H]1NC(=O)[C@@H](N[C@](C)(O)[C@@H](N)CC(C)C)[C@@H](C)OC(=O)[C@H](Cc2ccc(OC)cc2)N(C)C(=O)[C@@H]2CCCN2C(=O)[C@H](CC(C)C)NC(=O)[C@@H](C)C(=O)[C@H](C(C)C)OC(=O)C[C@@H]1O`, with -31.2% (active). Take `CC1CCCN(CCCCCOc2ccc3oc4ccccc4c(=O)c3c2)C1` (configuration not stated): the growth was 52.2%.
